Reference: PubChem BioAssay (Tox21)
Unmarked numbers belong to inactive results. Results filed as inconclusive are left out. Calls of active or inactive are those of the source. Unless noted, calls follow the shape of the dose curve; as a rule, active = well fitted curve in the direction sought with a large enough effect in the repeat runs; inconclusive = weak or mixed curves; inactive = no such curve, though single readings can be large; an effect the other way counts as inactive or inconclusive.

target: Thyrotropin-releasing hormone receptor (Homo sapiens) (UniProt P34981); experiment: qHTS assay to identify small molecule agonists of the thyrotropin-releasing hormone receptor (TRHR) signaling pathway (AID 1346891; calls by dose curve;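 also: HEK293 cells expressing TRHR with calcium dye readout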); conditions: TRHR-HEK293 calcium fluorescence, agonist mode; series mostly up to 57.6 µM; activation: at the top concentration
Sequence (P34981 whole entry, looked up): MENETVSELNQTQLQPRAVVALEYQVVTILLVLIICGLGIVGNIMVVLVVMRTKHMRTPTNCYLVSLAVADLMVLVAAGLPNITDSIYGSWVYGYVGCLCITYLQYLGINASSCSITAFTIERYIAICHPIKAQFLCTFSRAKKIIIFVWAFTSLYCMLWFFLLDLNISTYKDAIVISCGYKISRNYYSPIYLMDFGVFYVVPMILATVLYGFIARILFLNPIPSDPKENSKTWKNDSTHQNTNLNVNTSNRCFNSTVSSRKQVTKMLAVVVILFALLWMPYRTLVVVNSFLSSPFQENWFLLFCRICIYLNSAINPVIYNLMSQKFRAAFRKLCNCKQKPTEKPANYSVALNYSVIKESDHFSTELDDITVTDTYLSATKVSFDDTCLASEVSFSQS
Procedure, shortened: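 Overnight-plated (18 h, 37 °C, 5% CO2) TRHR-Hek293 cells; 2 h calcium dye at 37 °C; compound in DMSO; 3-min kinetic fluorescence read.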
% is scaled to controls: 0 for no effect and ±100 for the full control effect.

| SMILES | activation | outcome |
| --- | --- | --- |
| N#CC(Br)(Br)C(N)=O | -0.117% | – |
| O=C(NC(O)C(Cl)(Cl)Cl)NC(O)C(Cl)(Cl)Cl (stereo not given) | -0.0799% [at 26.5 µM] | – |
| CCCCS(=O)(=O)Cl | -0.343% | – |
| C[C@]12C=CC(=O)C=C1CC[C@@H]1[C@@H]2CC[C@@]2(C)[C@H]1CC[C@]2(C)O | 0.888% [at 26.5 µM] | – |
| O=c1[nH]c2ccccc2o1 | 0.0616% | – |
| CCN(CCO)CCn1c(Cc2ccccc2)nc2c1c(=O)n(C)c(=O)n2C | -0.135% [at 26.5 µM] | – |
| CCc1cc(OC)c(C[C@H](C)N)cc1OC | 0.17% | – |
| CCCCCCCC(=O)Cl | -0.0785% | – |
| O=C(O)c1c(Cl)ccc2cc(Cl)cnc12 | -0.166% | – |
| c1cncc([C@@H]2CCCCN2)c1 | -0.0675% | – |
| CC(C)(C)NC[C@H](O)c1ccc(O)cc1Cl | 1.35% [at 26.5 µM] | – |
| NC1(c2ccccc2)CCCCC1 | -0.134% | – |
| CCN(CCO)CCO | 0.384% | – |
| NNCc1ccccc1 | -0.478% | – |
| C[C@H](N)C(=O)c1ccccc1 | 0.357% | – |
| COC(=O)c1ccc(CBr)cc1 | -0.0907% | – |
| CC1N=C(N)OC1c1ccccc1 (stereo not given) | 0.446% | – |
| CCN[C@@H](C)Cc1ccccc1 | 0.905% | – |

| SMILES | activation | outcome |
| --- | --- | --- |
| CC(=O)CN(CC(C)=O)N=O | -0.523% | – |
| ClC1=C(Cl)C2(Cl)C(CBr)CC1(Cl)C2(Cl)Cl (stereo not given) | – | inactive |
| COc1ccc(C=O)cc1O | -0.0447% | – |
| C=C1CC[C@@]2(O)[C@H]3Cc4ccc(O)c5c4[C@@]2(CCN3CC2CC2)[C@H]1O5 | 0.0302% [at 26.5 µM] | – |
| C(COCC1CO1)OCC1CO1 (stereo not given) | -0.173% | – |
| COP(=O)(O)OC | -0.826% | – |
| CCNc1nc(NCC)nc(SC)n1 | -0.522% | – |
| C[C@H](CN1CCOCC1)C(C(=O)N1CCCC1)(c1ccccc1)c1ccccc1 | -0.0079% | – |
| O=C(O)C(F)(F)C(F)(F)C(F)(F)C(F)(F)C(F)(F)C(F)(F)F | -0.0157% | – |
| CCOC(=O)Nc1cccc(OC(=O)Nc2ccccc2)c1 | -0.231% | – |
| BrCC1CO1 (stereo not given) | 0.174% | – |
| COc1ccc(CN2CCNCC2)c(OC)c1OC | 0.538% [at 26.5 µM] | – |
| NNC(N)=O | -0.299% | – |
| [P]#[In] | 0.712% | – |
| O=C(O)CBr | -0.595% | – |
| CCCC[N+](=O)[O-] | 0.281% | – |
| OCC(Cl)CCl (stereo not given) | -0.0312% | – |

system: not listed separately; experiment: Human pregnane X receptor (PXR) small molecule agonists, qHTS cell viability counter screen (AID 1346977); conditions: PXR-Luc HepG2 viability, CellTiter-Fluor, 24 h; series mostly up to 92.4 µM; activity change, negative = cytotoxicity: at the top concentration; also: nearly all actives have a fitted effect of over 50% in size; also: potency is read from the fitted curve at half-maximal effect
Procedure, shortened: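 After a 5hr pre-incubation, PXR-Luc HepG2 cells received compounds plus positive control in DMSO and were kept 24hr at 37C. Cell viability was quantified by fluorescence from CellTiter-Fluor added for the final hour.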

| SMILES | activity change, negative = cytotoxicity | Potency |
| --- | --- | --- |
| N#CC(Br)(Br)C(N)=O | 12.4% | – |
| O=C(NC(O)C(Cl)(Cl)Cl)NC(O)C(Cl)(Cl)Cl (stereo not given) | 8.4% [at 42.5 µM] | – |
| CCCCS(=O)(=O)Cl | 11.5% | – |
| C[C@]12C=CC(=O)C=C1CC[C@@H]1[C@@H]2CC[C@@]2(C)[C@H]1CC[C@]2(C)O | 7.52% [at 42.5 µM] | – |
| O=c1[nH]c2ccccc2o1 | 3.68% | – |
| CCN(CCO)CCn1c(Cc2ccccc2)nc2c1c(=O)n(C)c(=O)n2C | 3.27% [at 42.5 µM] | – |
| CCCCCCCC(=O)Cl | -17.8% | – |
| O=C(O)c1c(Cl)ccc2cc(Cl)cnc12 | 12.7% | – |
| c1cncc([C@@H]2CCCCN2)c1 | -1.32% | – |
| CC(C)(C)NC[C@H](O)c1ccc(O)cc1Cl | 8.63% [at 42.5 µM] | – |
| CCN(CCO)CCO | 4.1% | – |
| NNCc1ccccc1 | 0.757% | – |
| C[C@H](N)C(=O)c1ccccc1 | -0.0935% | – |
| COC(=O)c1ccc(CBr)cc1 | -7.46% | – |
| CCN[C@@H](C)Cc1ccccc1 | -12.4% | – |
| CC(=O)CN(CC(C)=O)N=O | -3.52% | – |

| SMILES | activity change, negative = cytotoxicity | Potency |
| --- | --- | --- |
| ClC1=C(Cl)C2(Cl)C(CBr)CC1(Cl)C2(Cl)Cl (stereo not given) | -0.056% [at 42.5 µM] | – |
| COc1ccc(C=O)cc1O | 0.131% | – |
| C=C1CC[C@@]2(O)[C@H]3Cc4ccc(O)c5c4[C@@]2(CCN3CC2CC2)[C@H]1O5 | -11.6% [at 42.5 µM] | – |
| C(COCC1CO1)OCC1CO1 (stereo not given) | -1.96% | – |
| COP(=O)(O)OC | -3.24% | – |
| CCNc1nc(NCC)nc(SC)n1 | 2.87% | – |
| C[C@H](CN1CCOCC1)C(C(=O)N1CCCC1)(c1ccccc1)c1ccccc1 | – | 83.4 µM (active) |
| O=C(O)C(F)(F)C(F)(F)C(F)(F)C(F)(F)C(F)(F)C(F)(F)F | -0.964% | – |
| CCOC(=O)Nc1cccc(OC(=O)Nc2ccccc2)c1 | -2.04% | – |
| BrCC1CO1 (stereo not given) | -0.616% | – |
| COc1ccc(CN2CCNCC2)c(OC)c1OC | 0.421% [at 42.5 µM] | – |
| NNC(N)=O | -0.577% | – |
| O=C(O)CBr | 5.62% | – |
| CCCC[N+](=O)[O-] | 12.3% | – |
| OCC(Cl)CCl (stereo not given) | 12.1% | – |

system: not listed separately; experiment: Caspase-3/7 induction in CHO-K1 cells by small molecules, qHTS cell viability counter screen (AID 1346979); conditions: CellTiter-Fluor fluorescence, 17 h; series mostly up to 92.4 µM; activity change, negative = cytotoxicity: at the top concentration; also: nearly all actives have a fitted effect of over 35% in size; also: potency is read from the fitted curve at half-maximal effect
Procedure, shortened: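 Multiplexed with Caspase-Glo 3/7 in CHO-K1 cells, this counter screen added CellTiter-Fluor after 16hr of compound exposure and recorded fluorescence 1hr later.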

| SMILES | Potency | activity change, negative = cytotoxicity |
| --- | --- | --- |
| N#CC(Br)(Br)C(N)=O | 61.1 µM (active) | – |
| O=C(NC(O)C(Cl)(Cl)Cl)NC(O)C(Cl)(Cl)Cl (stereo not given) | – | -1.45% [at 42.5 µM] |
| CCN(CCO)CCn1c(Cc2ccccc2)nc2c1c(=O)n(C)c(=O)n2C | – | 3.43% [at 42.5 µM] |
| CCc1cc(OC)c(C[C@H](C)N)cc1OC | – | -1.91% |
| CCCCCCCC(=O)Cl | 49 µM (active) | – |
| CC(C)(C)NC[C@H](O)c1ccc(O)cc1Cl | – | -0.814% [at 42.5 µM] |
| NC1(c2ccccc2)CCCCC1 | – | -12.3% |
| CCN(CCO)CCO | – | 9.98% |
| NNCc1ccccc1 | – | 1.22% |
| C[C@H](N)C(=O)c1ccccc1 | – | -0.198% |
| CC1N=C(N)OC1c1ccccc1 (stereo not given) | – | -3.08% |
| CCN[C@@H](C)Cc1ccccc1 | – | -0.751% |
| CC(=O)CN(CC(C)=O)N=O | – | 0.167% |
| ClC1=C(Cl)C2(Cl)C(CBr)CC1(Cl)C2(Cl)Cl (stereo not given) | – | 5.57% [at 42.5 µM] |
| C=C1CC[C@@]2(O)[C@H]3Cc4ccc(O)c5c4[C@@]2(CCN3CC2CC2)[C@H]1O5 | – | 2.03% [at 42.5 µM] |
| C(COCC1CO1)OCC1CO1 (stereo not given) | – | 0.247% |
| COP(=O)(O)OC | – | 6.7% |
| CCNc1nc(NCC)nc(SC)n1 | – | 7.1% |
| O=C(O)C(F)(F)C(F)(F)C(F)(F)C(F)(F)C(F)(F)C(F)(F)F | – | 11.3% |
| CCOC(=O)Nc1cccc(OC(=O)Nc2ccccc2)c1 | – | 8.49% |
| NNC(N)=O | – | -1.22% |
| [P]#[In] | – | 0.5% |
| O=C(O)CBr | – | 6.71% |
| CCCC[N+](=O)[O-] | – | 5.52% |
